91 compounds from PubChem BioAssay AID2435 (The Scripps Research Institute Molecular Screening Center, 2010) can be followed below.

Molecules are shown by their SMILES. The campaign covered roughly 320,000 compounds. About 1,000 (0.31%) were called active. The list comes from a sample in which actives are over-represented; it also holds similar structures and randomly drawn compounds. A number with no mark means an inactive call.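 The calls were made as follows: active = activation above the mean of all tested compounds plus 3 SD, cutoff set per screening run (cut at about 20% in these data); inactive = the rest.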

The target in the assay is Oxytocin receptor (Homo sapiens) (UniProt P30559). Briefly: oxytocin receptor activation by calcium flux – fluorescence, CHO-OTR cells, Fluo-8 calcium, primary screen (AID 2435).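 Also: peak over basal fluorescence ratio from a 100 s FLIPR kinetic read.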 Particulars: Fluo-8 calcium fluorescence, at 3 µM, stronger effect = higher value, normalized: DMSO 0%, oxytocin 100%. (Calcium flux is commonly read through the fluorescence of an indicator in the cells.)
Oxytocin receptor (Homo sapiens), sequence (P30559 whole entry, looked up): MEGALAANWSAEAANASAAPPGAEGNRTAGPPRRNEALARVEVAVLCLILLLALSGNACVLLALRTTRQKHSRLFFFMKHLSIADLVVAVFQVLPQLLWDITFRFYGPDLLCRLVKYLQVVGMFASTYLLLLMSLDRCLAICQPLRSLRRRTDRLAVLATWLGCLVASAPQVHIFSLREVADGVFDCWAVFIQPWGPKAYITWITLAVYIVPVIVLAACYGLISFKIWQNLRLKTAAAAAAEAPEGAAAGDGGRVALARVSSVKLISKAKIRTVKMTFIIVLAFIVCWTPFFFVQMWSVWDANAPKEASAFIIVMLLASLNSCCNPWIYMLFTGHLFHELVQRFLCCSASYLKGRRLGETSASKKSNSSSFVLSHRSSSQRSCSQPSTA
Consider `CCCCCCCCCCCCC(NC(C)=O)(C(=O)OCC)C(=O)OCC`, for which the activation is 1.74%.

Turning to `COc1cc(/C=C2/SC(=S)N(Cc3ccccc3)C2=O)cc(OC)c1O`, the activation is 23.8% (active). For `O=c1c2ccccc2nc2n1C(CSCc1ccccc1)CS2` (stereo unspecified), the activation is 0.87%. For the compound `CC1=CC=CC2=N/C(=N\S(=O)(=O)c3ccc(F)cc3F)c3ccccc3CN12`, the activation was -2.27%. Under `COCCn1c(=O)[nH]c(=O)c2cc(C(=O)c3cc(OC)ccc3O)cnc21` stands -0.31%; under `CC(C)Oc1c(Br)cc(Br)cc1/C=N/NC(N)=S`, -1.11%; under `C=CCOc1cccc(C2C(C(=O)c3ccc(C)o3)=C(O)C(=O)N2c2nnc(C)s2)c1` (stereo unspecified), 47.7% (active).

On to `Cc1cc(C)c(S(=O)(=O)N2C=CC(C(F)(F)F)=NCC2)c(C)c1`, for which the activation is 0.69%. Under `C=CCNC(=O)/C=C/c1ccc(C(C)C)cc1` stands -2.22%; under `O=C(CCCN1CCc2[nH]c3ccc(F)cc3c2C1)c1ccc(F)cc1`, 24.7% (active). Under `CCOc1cc(/C=C/c2nc3ccccc3c(=O)[nH]2)cc(Br)c1OC` stands 0.74%; under `CC(=O)Nc1ccccc1Sc1ccc2c3c(cccc13)C(=O)N(c1ccc(C)cc1)C2=O`, -0.75%. Under `CCN(CC)c1ccc(C(=O)Nn2c(C)nc3ccccc3c2=O)cc1` stands 3.66%; under `O=c1c2ccccc2nc2n1C(CSc1ccc(F)cc1)CN2` (stereo unspecified), 0.69%; under `COc1ccc(C(=O)NNC(=S)NC(=O)c2ccccc2[N+](=O)[O-])cc1`, -2.16%.

As for `COc1ccc(CNC(=O)c2nnn(CC(=O)Nc3cc(C)cc(C)c3)c2N)cc1`, the activation was 0.21%. For `O=C(/C=C/c1ccc2c(c1)OCCO2)c1ccc(O)cc1` the value was 1.57%. Under `COc1ccc(/C=C2\SC(=S)N(CCCC(=O)NC3CCCC3)C2=O)cc1OC` stands -1.19%. For `Cc1ccc(CNC(=O)c2cccc3c2C(=O)c2ccc(N4CCC(C)CC4)cc2S3(=O)=O)cc1` the value was 40.5% (active); for `CC1(C)Oc2ccc3ccc(=O)oc3c2/C(=N/O)C1=O`, -0.3%; for `CC1(C)CC[C@@]2(C(=O)O)C(C1)C1=CCC3[C@@]4(C)CC[C@H](O)C(C)(C)C4CC[C@@]3(C)[C@]1(C)C[C@H]2O` (stereo partly specified), 30.7% (active).

As for `O=C(NC1CC1)C1=C[C@H](c2c[nH]c3ccccc23)C[C@H](OCc2ccc(CO)cc2)O1`, the activation was -0.84%. Under `CC(C)(C)c1ccc(/C=C/C(=O)Nc2ncccn2)cc1` stands -1.37%. Under `Cc1ccc(O)c(NC(=S)NC(=O)COc2ccc(Br)cc2)c1` stands 51.9% (active). For `CCc1nn(CCCC(=O)NC(C)c2ccccc2)c(=O)c2cc3occc3n12` (stereo unspecified) the value was -0.99%; for `Nc1ccc2nc3c(=O)[nH]c(=S)[nH]c3nc2c1`, 35.4% (active); for `O=C(O)c1ccc2c3c(cccc13)C(=O)N(OS(=O)(=O)c1ccccc1)C2=O`, 0.06%. Regarding `Oc1ccc2ccc3cccc[n+]3c2c1`, the activation was 65.3% (active).

Consider `COc1ccc(C(=O)NC2CCN(C(=S)NCCc3ccccc3)CC2)cc1`, for which the activation was -0.97%. In the case of `CNC[C@H](CC1CCCCC1)NC[C@H](NCCC1CCCC1)[C@H](C)O`, the activation was 3.53%. As to `CCN(Cc1ccccc1)C(=O)CSc1nc(C)cc2c1C(=O)OC2`, the activation is 1.04%. Under `COc1ccc(NS(=O)(=O)c2ccc(NC(=O)c3ccc(N(C)S(C)(=O)=O)cc3)cc2)cc1` stands 2.34%; under `O=[N+]([O-])c1ccccc1N/N=C1\CCc2ccccc21`, 1.32%; under `COc1ccc(S(=O)(=O)N(C)CC(=O)N2CCCC2)cc1`, 1.27%. Turning to `CC1(C)C2CC[C@]3(C)C(CC=C4[C@@H]5C[C@@](C)(CO)CC[C@]5(C(=O)O)CC[C@]43C)[C@@]2(C)CC[C@@H]1O` (stereo partly specified), the activation was 0.42%.

On to `O=C(c1ccco1)N1CCN(C(=O)C2CC(c3ccc(Cl)c(Cl)c3)=NO2)CC1` (stereo unspecified), for which the activation was 5.71%. With `CC1CCN(CCC(=O)Nc2ccccc2)CC1`, the activation is -0.16%. Under `Cc1nc(CC(=O)NNS(=O)(=O)c2ccc(F)c(Cl)c2)cs1` stands -0.41%; under `Cc1ccc2c(c1)N(CC(=O)N1CCCc3ccccc31)C(=O)C(C)O2` (stereo unspecified), -1.51%. For `Cc1cc(N2C(=O)C(O)=C(C(=O)c3ccc(C)o3)C2c2ccc(OCc3ccccc3)cc2)no1` (stereo unspecified) the value was 0.01%. As to `Cc1cccc(OCCC(=O)Nc2cc(S(=O)(=O)N3CCCCC3)ccc2N2CCOCC2)c1`, the activation is -0.97%. As to `Nc1ncnc2c1ncn2[C@@H]1O[C@H](CNCc2cccn2-c2nccs2)[C@@H](O)[C@H]1O`, the activation was -0.14%. As for `COc1ccccc1NC(=O)CCCc1c[nH]c2ccccc12`, the activation was -0.34%. For `CCS(=O)(=O)N1CCCC(C(=O)NCCCN(C)Cc2ccccc2)C1` (stereo unspecified) the value was -0.22%. Under `COc1ccc(OC)c(C(C)NC(=S)Nc2ccc(S(=O)(=O)Nc3ncccn3)cc2)c1` (stereo unspecified) stands -0.31%.

For `O=S(=O)(NCCOc1cccc2cccnc12)c1ccc(F)cc1`, the activation is 3.57%. For the compound `CCc1ccc(-c2nn(-c3ccccc3)cc2CSC(=N)N)cc1`, the activation was 24.2% (active). Under `COc1ccc([N+](=O)[O-])cc1NCC(=O)c1ccc(C)cc1` stands -1.36%; under `C#CCOCCOCCOCCNc1nc(N2CCN(C(=O)C([C@@H](C)CC)n3cc(C(N)COC(=O)C(F)(F)F)nn3)CC2)nc(N2CCN(C(=O)[C@H](Cc3ccc(O)cc3)n3cc(C(N)[C@H](C)CC)nn3)CC2)n1` (stereo partly specified), 0.32%; under `Cc1ccc(CNC(=O)c2ccc3c(c2)S(=O)(=O)c2ccccc2C3=O)cc1`, -0.21%. With `O=C(COc1ccc(Cl)cc1)NC(=S)Nc1ccccc1N1CCOCC1`, the activation was -0.94%. Regarding `CCN(CC)CCC(c1cc(OC)c(OC)c(OC)c1)c1c(OC)cc(OC)c2c(-c3ccccc3)cc(=O)oc12` (stereo unspecified), the activation was 2.08%. Regarding `CCc1ccc(NC(=O)Cn2nnc(C(=O)NCc3ccc(OC)cc3)c2N)cc1`, the activation is 0.62%. For `Cc1c(Br)c([N+](=O)[O-])nn1CC(=O)Nc1sc2c(c1C(=O)OC(C)C)CCC(C)C2` (stereo unspecified) the value was 0.81%; for `Cc1cccc(NC(=O)C(C)N2C(=O)C3C4CC(C(Br)C4Br)C3C2=O)c1` (stereo unspecified), 8.44%; for `CCNc1ccc(C(=O)OCC(=O)N2c3ccccc3NC(=O)C2(C)C)cc1[N+](=O)[O-]`, -1.03%. For `O=C(CN1C(=O)NC2(CCCCC2)C1=O)NCCc1c[nH]c2ccccc12` the value was 0.26%; for `CN(C)CCCN(C(=O)c1ccc(S(=O)(=O)N2CCCc3ccccc32)cc1)c1nc2ccc(F)cc2s1`, 15.5%. Under `COCCC(=O)Nc1ccc2c(c1)CN(C(=O)CCOC)CC2` stands 0.4%; under `COc1ccc(Cl)cc1NC(=O)NCC1CCN(Cc2ccccc2F)CC1`, 19.8% (active); under `O=C(NCc1ccncc1)C(=O)NCC1OCCN1S(=O)(=O)c1ccc(Br)cc1` (stereo unspecified), 0.38%. For the compound `C/C(=N/NS(=O)(=O)c1ccccc1)c1ccc(NC(=O)C(F)(F)F)cc1`, the activation is -0.88%. Under `Nc1c(C(=O)c2cccs2)sc2nsc(SCCN3CCCCC3)c12` stands 50.2% (active).

Take `CN(c1ccccc1)c1ccc(/C=c2\s/c(=C(/C#N)C(=O)C(C)(C)C)n(Cc3ccco3)c2=O)cc1`: the activation is 20.3% (active).

Regarding `O=C(NCC1CCN(Cc2ccccc2Cl)CC1)Nc1cccc(Cl)c1`, the activation was 4.22%.

As to `Cc1ccc(-c2nn(-c3ccccc3)cc2/C=N/NC(=O)c2ccc3c(c2)OCO3)cc1`, the activation was -1.39%. Under `COc1ccc(C(=O)NNC(=S)NC(=O)c2ccccc2)cc1` stands 55% (active); under `COc1ccc(C2C=C(c3ccc(Br)cc3)Nc3nc(NS(C)(=O)=O)nn32)cc1` (stereo unspecified), 20.5% (active). For `CCC(C(=O)Nc1ccc2c(c1)OCCO2)c1ccccc1` (stereo unspecified) the value was 0.44%. As to `Cc1csc2nc(O)c(C(=O)NCCN3CCOCC3)c(=O)n12`, the activation was 0.15%. For `CCCc1nc2c(c(=O)c3ccccc3n2C)c(=O)n1C1CCCCCC1` the value was 52.1% (active).

As for `COc1cccc(CNC(=O)c2nnn(CC(=O)Nc3cc(Cl)ccc3C)c2N)c1`, the activation is 2.37%. Under `Cc1oc2nc(SCC(=O)Nc3ccc(S(N)(=O)=O)cc3)nc(NC(=O)c3ccccc3)c2c1C` stands 0.48%. As to `Cc1ccccc1CSc1nnc(-c2ccccc2)c(=O)[nH]1`, the activation is 0.69%. For `c1ccc(-c2cc3c(NCC4COc5ccccc5O4)ncnc3s2)cc1` (stereo unspecified) the value was -2.32%; for `CC1=CC(C)(C)NC(=S)N1c1ccccc1`, -0.69%; for `O=C(Cn1c(-c2ccc(Cl)cc2)noc1=O)N1CCN(c2ccccc2F)CC1`, 2.36%.

Regarding `CCOc1ccc(/C=C(/NC(=O)c2ccccc2)C(=O)NCCC(=O)O)cc1`, the activation is 0.74%. For `Cc1ccc(C(=O)NNC(=O)C(C)Oc2ccc3ccccc3c2)o1` (stereo unspecified) the value was 1.07%.

As for `O=C(c1cccnc1)N1CCN(S(=O)(=O)c2cccs2)CC1`, the activation is 0.18%. For `O=C(NCc1ccccc1Cl)C1CCN(c2ncnc3c2nc2n3CCCCC2)CC1` the value was 0.32%; for `Cc1cc2nc3c(=O)n(Cc4ccccc4)c(=O)[nH]c3nc2cc1N`, 52.9% (active). On to `Cc1cc2nc3n(c2cc1C)CC1CC(C(=O)NCCC(C)C)N(C)C31` (stereo unspecified), for which the activation is 0.52%.

Turning to `CCCCCCCCCCOC(=O)Cn1c(COc2cccc(OC)c2)[n+](C)c2ccccc21`, the activation was 21.5% (active). Under `CCCCCN(C(=O)CCC(=O)OCC(=O)NCc1ccc(OC)cc1)c1c(N)n(CCCC)c(=O)[nH]c1=O` stands -0.95%; under `Cc1nc(-c2ccccc2)cn2c1nc1ccccc12`, -2.1%. For `Cc1cccc(CN2CCC(CNC(=O)Nc3ccc(F)c(Cl)c3)CC2)c1` the value was 28.2% (active); for `COc1ccc(/C=C2\SC(=S)N(CCC(=O)Nc3cccc(C(=O)O)c3)C2=O)cc1OC`, -0.74%; for `CC(Oc1ccc2ccccc2c1)C(=O)NNC(=S)NC(=O)c1ccco1` (stereo unspecified), 33.9% (active). Take `Cc1ccc(O)c(NC(=O)COc2cc(C)ccc2C)c1`: the activation was 0.92%. As for `Cc1nc(CN2CCN(C(=O)CCc3nnc(Cc4c[nH]c5ccccc45)o3)CC2)cs1`, the activation was -0.27%.
